Giardia kill = Small Molecules that selectively kill Giardia lamblia: qHTS; activity change, % at 7.66 µM, hits read low; Giardia lamblia trophozoite viability; 340,000 compounds, 0.15% hits; in the data active = activity change below about -80%; inconclusive = between about -30% and that limit;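 also: parasites exposed to compound for two days anaerobically before the ATP read; % is scaled to controls: 0 for no effect and ±100 for the full control effect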
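Each well holds 100 Giardia trophozoites and compound. After two days (48 hrs) at 37 deg C in anaerobic conditions, ATP is quantified by luminescence.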
SW480 rerep = A quantitative high throughput screen for small molecules that induce DNA re-replication in SW480 colon adenocarcinoma cells | SW480 DNA re-replication, Hoechst DNA content imaging, 48 h | Potency, µM (doses to about 46.1 µM), for the others: at the highest dose re-replication activation, usual class: activators | 340,000 compounds, 1.8% hits | AID 624297, 2012; also: potency is read from the fitted curve at half-maximal effect; % of control where 0% means no effect; nearly all actives have a fitted effect of over 55% in size
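First, 250 cells per well were seeded. Next, compound or vehicle (23 nL) was pinned in, plates sat 48 hr at 37 C. Finally Hoechst was added for 40 min before fluorescence scanning.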
KB-3-1 cytotox = qHTS assay for MDR1-selective chemotherapeutics: Primary screen using the parental adenocarcinoma cell KB-3-1 | KB-3-1 viability, CellTiter-Glo ATP luminescence, 72 h | Potency, µM (doses to about 46.1 µM), actives largely listed as cytotoxic | 400,000 compounds, 1.4% hits | AID 1347075, 2019; also: potency is read from the fitted curve at half-maximal effect; % is scaled to controls: 0 for no effect and ±100 for the full control effect; nearly all actives have a fitted effect of over 60% in size
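Multi-concentration cytotoxicity screen in KB-3-1 cells grown in DMEM lacking phenol red with 10% FBS. After 72 h at 37 °C with compound, ATP-dependent luminescence was recorded.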
MCF10A rereplic = A quantitative high throughput screen for small molecules that induce DNA re-replication in MCF 10a normal breast cells; MCF 10A DNA re-replication, Hoechst nuclear intensity, 48 h; Potency, µM (titrated, usually from 46.1 µM), for the others: top-dose activity, positive = re-replication, usual class: activators; 350,000 compounds, 2.9% hits; AID 624296, 2012; also: potency is read from the fitted curve at half-maximal effect; % of control where 0% means no effect; nearly all actives have a fitted effect of over 50% in size
KB-V1 cytotox = qHTS assay for MDR1-selective chemotherapeutics: Primary screen using the drug-selected MDR subline cells KB-V1; 400,000 compounds, 3.4% hits; KB-V1 MDR cells viability, CellTiter-Glo, 72 h; Potency, µM (top dose mostly 46.1 µM), most hits filed as cytotoxic; also: potency is read from the fitted curve at half-maximal effect; % is scaled to controls: 0 for no effect and ±100 for the full control effect; nearly all actives have a fitted effect of over 60% in size
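Cytotoxicity via CellTiter-Glo luminescence after 72 h compound exposure at 37 degrees C. Cells: drug-selected KB-V1 line, DMEM phenol-red free plus 10% FBS. Compounds tested at multiple concentrations; normalized data fitted to concentration-effect curves.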
ASM inhibitor = Inhibitors of Secretory Acid Sphingomyelinase (S-ASM): qHTS. Sphingomyelin phosphodiesterase (Homo sapiens), P17405. placental ASM, HMU-PC fluorogenic substrate, 60 min. Potency, µM (series often up to 57.5 µM), for inactives: at the top dose activity change, negative = inhibition, most hits filed as inhibitors. 340,000 compounds, 0.006% hits. AID 504937, 2011; also: potency is read from the fitted curve at half-maximal effect
Target sequence (P17405 47-631 limits assumed): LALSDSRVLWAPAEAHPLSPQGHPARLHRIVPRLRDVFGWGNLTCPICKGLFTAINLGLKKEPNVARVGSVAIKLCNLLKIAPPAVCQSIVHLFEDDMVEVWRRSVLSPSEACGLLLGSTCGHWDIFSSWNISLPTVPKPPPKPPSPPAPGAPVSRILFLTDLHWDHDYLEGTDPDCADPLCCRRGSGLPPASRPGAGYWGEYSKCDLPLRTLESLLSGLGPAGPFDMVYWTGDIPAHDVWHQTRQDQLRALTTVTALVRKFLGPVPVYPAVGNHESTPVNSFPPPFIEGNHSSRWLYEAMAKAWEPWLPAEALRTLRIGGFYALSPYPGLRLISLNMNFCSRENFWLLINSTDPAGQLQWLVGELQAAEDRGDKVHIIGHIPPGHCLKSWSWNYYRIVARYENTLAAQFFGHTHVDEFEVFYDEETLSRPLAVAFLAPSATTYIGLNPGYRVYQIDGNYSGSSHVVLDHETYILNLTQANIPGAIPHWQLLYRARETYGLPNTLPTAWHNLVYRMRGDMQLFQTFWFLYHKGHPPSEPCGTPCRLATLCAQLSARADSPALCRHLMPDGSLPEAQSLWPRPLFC
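qHTS format. ASM enzyme prepared from human placenta hydrolyses the fluorogenic substrate HMU-PC0 (9 uM final) over 60 min at 37 °C after a 10 min compound preincubation.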
* hit, by the source's call; i = inactive; ? = inconclusive; nt = no result given. Rows were chosen to be rich in hits. Some 6.9% of all compounds tested hit in one or more screens of this group. Unless noted, calls follow the shape of the dose curve; as a rule, active = well fitted curve in the direction sought with a large enough effect; inconclusive = small, poorly fitted or top-dose-only effect, or another doubt; inactive = no such curve, though single readings can be large; an effect the other way counts as inactive or inconclusive.

SMILES	Giardia kill	SW480 rerep	KB-3-1 cytotox	MCF10A rereplic	KB-V1 cytotox	ASM inhibitor
Cc1csc(NC(=O)c2cc3c(s2)CCCC3)n1	?	10%	i	-8%	i	3%
COc1ccc(OC)c(-c2nnc(NC(=O)Nc3ccc4ccccc4c3)s2)c1	nt	nt	i	nt	i	nt
Cc1cccc(N2CCN(C(=O)c3cc4c(=O)n(C)c5ccccc5c4n3C)CC2)c1C	-26	-2%	i	-2%	i	-26%
O=c1c2ccccc2sn1-c1ccc(S(=O)(=O)N2CCCCC2)cc1	-1	1%	i	-6%	?	-2%
Cc1c(C#N)c(NC(=O)CCl)n(Cc2ccccc2)c1C	-1	?	10µM*	?	?	-3%
COc1ccccc1NC(=O)O/N=C(\N)c1ccccc1	7	12µM*	i	?	i	1%
Cc1ccc(C)c(NC(=O)c2cc(-c3ccccc3)nn2-c2ccccc2)c1	-5	?	i	?	i	7%
Cc1cc(C)c(C#N)c(SCC(=O)Nc2cc(C)on2)n1	-15	?	i	?	8.2µM*	148%
CC(C)(C)C1C/C(=C/c2ccccn2)C(=O)/C(=C/c2ccccn2)C1 (configuration not stated)	?	0.41µM*	?	?	?	-6%
Cc1cc(N=Cc2c(O)ccc3cc(Br)ccc23)no1	-18	-693%	i	13µM*	i	8%
COc1ccc(S(=O)(=O)N(CC(=O)Nc2ccccc2Cl)Cc2ccccc2)cc1	nt	nt	i	nt	?	nt
CC(C)(C)c1cc(C(=O)NNc2cccc(Cl)c2)n(Cc2ccccc2)n1	-15	2%	?	?	?	-9%
CCOC(=O)N1CCN(C(=O)c2cc3sccc3n2C)CC1	11	-5%	i	1%	13µM*	2%
Cc1ccc(CN(Cc2ccco2)C(=O)c2oc3c(C)c(C)ccc3c2C)cc1	nt	nt	i	nt	i	nt
CCCCNc1cnn(-c2ccccc2)c(=O)c1Cl	-3	-4%	i	-3%	i	-2%
COc1ccc(N2CCC(CNC(=O)Nc3cccc(OC)c3)C2)cc1 (configuration not stated)	-7	12%	i	?	21µM*	-10%
Nc1c(C(=O)OCC(=O)Nc2ccc(Cl)cc2[N+](=O)[O-])[nH]c(=O)[nH]c1=O	-10	-2%	i	23µM*	i	1%
COc1ccc2nc(NC(=O)c3cccc(S(=O)(=O)N4CCOCC4)c3)sc2c1	-13	-1%	i	?	i	9%
CCc1ccc(S(=O)(=O)c2nnn3c2nc(Nc2ccc(NC(C)=O)cc2)c2sccc23)cc1	nt	nt	i	nt	i	nt
CC1(C)SC(=S)N(Cc2ccc3c(c2)OCO3)C1N(O)C(=O)NC1CCCCC1 (configuration not stated)	-12	6%	?	0%	15µM*	-5%
COc1cc(CN2CCc3nc(N4CCN(c5ncccn5)CC4)ncc3C2)cc(OC)c1OC	nt	nt	?	nt	6.5µM*	nt
Cc1occc1C(=O)N/N=C/c1ccc2c(c1)OCO2	?	2%	15µM*	3%	7.3µM*	0%
O=C(O)CC/C=C\CC[C@@H]1[C@@H](N2CCCCC2)[C@@H](O)C[C@@H]1OCc1ccc(-c2ccccc2)cc1	nt	0%	nt	8%	nt	nt
O=C(c1ccco1)N(CC1CCCO1)c1nc(-c2ccccc2)cs1 (configuration not stated)	-11	26%	?	?	23µM*	-2%
CC1(C(=O)Nc2ccc3c(c2)OCO3)Cc2c(-c3cccc(C(N)=O)c3)ccnc2O1 (configuration not stated)	nt	nt	7.3µM*	nt	?	nt
SMILES	Giardia kill	SW480 rerep	KB-3-1 cytotox	MCF10A rereplic	KB-V1 cytotox	ASM inhibitor
Cc1ccc(C(=O)Cn2c(C(=O)/C=C/c3ccccc3)nc3ccccc32)cc1	-6	?	?	23µM*	13µM*	7%
Cn1nnnc1SCCCNCc1ccccc1OCc1ccccc1Cl	-19	nt	nt	nt	nt	nt
C#CCSc1nc2ccccc2c(=O)n1CC=C	-18	nt	?	nt	?	nt
Cc1ccc(-n2c(=O)c3c(cnn3C)n(CC(=O)Nc3cc(C)ccc3C)c2=O)cc1	nt	nt	i	nt	i	nt
Cc1ccc(O)c(C(=O)CC(=O)c2ccccc2Cl)c1	-11	5%	?	?	7.3µM*	?
COc1ccc(C(=O)NCCn2cc(SCC(=O)NCc3ccco3)c3ccccc32)cc1	10	?	16µM*	-22%	?	0%
Cc1ccc(S(=O)(=O)/N=C(/Nc2ccc([N+](=O)[O-])cc2[N+](=O)[O-])c2ccccc2)cc1	?	1%	i	?	16µM*	-9%
O=[N+]([O-])c1cc2c(c([N+](=O)[O-])c1)Nc1ccccc1O2	nt	nt	23µM*	nt	13µM*	nt
CCN(CC)CCCNC(=O)C(=O)Nc1ccc2nc3n(c(=O)c2c1)CCCCC3	nt	nt	i	nt	i	nt
CSc1cccc(CN2CCCC(C(=O)Nc3cccc(-n4cccn4)c3)C2)c1 (configuration not stated)	12	16µM*	nt	?	nt	7%
Cc1ccc(S(=O)(=O)N(C)c2ccc(OCC(=O)Nc3nc(-c4ccccc4)cs3)cc2)cc1	20	-4%	i	?	i	-1%
CCOc1ccccc1CNC(=O)c1ccc(NC(=O)N2CC(C)Sc3ccccc32)cc1 (configuration not stated)	nt	nt	i	nt	?	nt
Cc1ccc2oc(-c3cccc(NC(=S)NC(=O)c4cccs4)c3)nc2c1	-11	-5%	i	2%	i	-1%
Nc1cccnc1S(=O)(=O)c1ccccc1	15	-1%	i	5%	?	5%
C=CCn1c(SCCC)nc2ccccc2c1=O	-17	nt	?	nt	?	nt
